Molecules are shown by their SMILES. About 2,100 (3.2%) of roughly 65,000 compounds showed an effect of 50% or more. The median lay at about -52%. The list comes from a sample in which strong results are over-represented; it also holds similar structures and randomly drawn compounds.

This assay concerns Plasmodium falciparum. The assay can be described thus: Screen against P. falciparum Asexual Blood Stage (ABS), at 5uM. In kind it is functional, Dd2. The note with it: tested at 5 uM.
Take `CNS(=O)(=O)c1cccc(C(C)NCc2cccc(O)c2)c1` (stereo not drawn): the INHIBITION is 3.69%.
For `CCC(=O)N1CCC2(CC1)COc1ccccc1S(=O)(=O)N(C)C2`, the INHIBITION is listed as -29.3%.
For the molecule `COC(=O)N1CCCCC1C(=O)N1CCN(c2cccnc2)CC1` (stereo not drawn), the INHIBITION is reported as -87.5%.
Consider `c1ncn(CC2CCCN(Cc3nnc(C4CC4)o3)C2)n1` (stereo not drawn), for which the INHIBITION is listed as -49%.
As for `O=C(Cc1ccccn1)N1CCc2c(O)nc(-c3cnccn3)nc2C1`, the INHIBITION was -157%.
In the case of `CCOC(=O)C1CCN(c2cc(C(=O)N3CCOCC3)nc(C)n2)CC1`, the INHIBITION is -5.84%.
In the case of `CC1=N[C@@]2(CC[C@@H]3CN(Cc4ccc(C)cc4)C[C@@H]32)C(=O)N1CC1CC1`, the INHIBITION was 30.2%.
Then `O=C(O)Cn1ccc(=O)c2ccccc21`, with -123%; and `Cc1nc(-c2ccc(F)cc2)cc(C2CCNCC2)n1`, with -33.4%.
Take `O=C(NCCO)C1(Cc2ccccc2-c2cccnc2)CCOCC1`: the INHIBITION was -31.7%.
In the case of `Clc1ccc(CN2CCc3c(ncn3C3CC3)C2)c2ncccc12`, the INHIBITION is listed as 30.3%.
For the molecule `COc1cccc(-c2ccnc(C3CCNCC3)c2)c1`, the INHIBITION is -73.8%.
Turning to `CCS(=O)(=O)N[C@H]1CN(CC(C)(C)N2CCOCC2)C[C@@H]1C1CC1`, the INHIBITION was found to be -11.1%.
Regarding `c1cncc(-c2ccc3c(c2)CCC32CCN(Cc3nccs3)CC2)c1`, the INHIBITION is 49.1%.
As for `Cc1noc(C2CCCN2C(=O)C2CCC2)n1` (stereo not drawn), the INHIBITION was found to be -24%.
Turning to `Clc1cc(NCc2ccncc2)nc2[nH]ccc12`, the INHIBITION was 64.9%.
Take `CCN1CC(CN(C)Cc2nc(-c3cccc(C)c3)oc2C)CC1=O` (stereo not drawn): the INHIBITION was -142%.
As to `O=C(CCNC(=O)c1cccc(OC(F)F)c1)Nc1cccnc1`, the INHIBITION is listed as -128%.
As to `O=c1occ(CN2CCCCCC2)c(O)c1CN1CCOCC1`, the INHIBITION worked out at -36%.
Regarding `CCC(=O)N1CCC2(CC1)COCCN2Cc1ccc(F)cc1`, the INHIBITION is on record as -31.7%.
Then `COc1ccc2c(c1)OCC(CNC1CCc3nc(C)nn3C1)=C2` (stereo not drawn), with -98%; and `CCn1nc2c(cc1=O)CN(CC(=O)Nc1nncs1)CC2`, with -35%.
Regarding `Cc1nc(C)n(C2CCCN(C(=O)COc3ccccc3)C2)n1` (stereo not drawn), the INHIBITION was determined as -30.7%.
For `O=C1CCC2(CCC(NCc3ccsc3)CC2)N1Cc1ccccc1` (stereo not drawn), the INHIBITION is 65.3%.
Consider `Cn1ccnc1CN1CCCN(C(=O)COC2CCCCC2)CC1`, for which the INHIBITION was -46.8%.
As to `CCOC1(C)C(=O)c2ccccc2N1Nc1ccccc1C(=O)CC` (stereo not drawn), the INHIBITION was -50.6%.
Then `CCn1cc(CNC(=O)CC(C)C)cn1`, with -153%.
Turning to `CNS(=O)(=O)CCCN1CCCN(Cc2ccccc2)CC1C` (stereo not drawn), the INHIBITION is 59.7%.
Regarding `Cc1nc(CN(C)C2CCN(CCC(=O)N3CCOCC3)C2)no1` (stereo not drawn), the INHIBITION is on record as -30.8%.
In the case of `Cc1ccc(C(=O)NCCCNS(C)(=O)=O)cc1-n1cccc1`, the INHIBITION was -137%.
On to `Cc1nn(C)c2cn(C(C)C(=O)NCc3ccccn3)nc12` (stereo not drawn), for which the INHIBITION was -17.6%.
In the case of `COc1ncccc1CNC(=O)c1c(C)oc(C)c1C`, the INHIBITION was 32.4%.
For `Cc1ccccc1CN1C[C@@H](CN(C)CCO)[C@@H](CO)C1`, the INHIBITION is on record as 7.46%.
In the case of `Cc1ccc(C2(O)CCN(C(=O)CCn3ccc(=O)[nH]c3=O)CC2)nc1`, the INHIBITION is recorded as -56.8%.
`Nc1cc(N2CCOCC(Cc3ccc4[nH]ccc4c3)C2)ncn1` (stereo not drawn): the INHIBITION is recorded as -6.79%.
Turning to `CCn1nc(C)c(C(=O)N2CCC(Nc3ccc(C)nn3)CC2)c1C`, the INHIBITION is listed as -18.1%.
`CCCS(=O)(=O)N1CCC2(CC1)CN(C(=O)N(C)C)c1ccccc12`: the INHIBITION was -7.36%.
Regarding `Cc1nc(CN2CC(Cc3ccccc3)CC2=O)no1` (stereo not drawn), the INHIBITION is -37.6%.
As to `O=C1CC2(CCCNC2)C(=O)N1Cc1cccc(F)c1` (stereo not drawn), the INHIBITION is given as -47.2%.
As to `COc1cccc(-c2cccc(CN3C[C@H]4CC[C@@H](C3)N(C)C4=O)c2)c1`, the INHIBITION was 13.1%.
Then `CCc1noc(C)c1C(=O)N1CCCCC1Cn1cc(C)cn1` (stereo not drawn), with -104%; and `Cc1nc(C)n(CC2CCCCN2CC(=O)Nc2c(C)n[nH]c2C)n1` (stereo not drawn), with 54.2%; and `CCN1CCCC(NC(=O)c2ccc(C)[nH]c2=O)C1` (stereo not drawn), with -166%.
Then `NC1CCCCN(Cc2cc(C3CCCCC3)no2)C1` (stereo not drawn), with 62%; and `CCc1nc(C2CCCN2Cc2nc(C(C)(C)C)no2)no1` (stereo not drawn), with -105%; and `N#Cc1ccccc1CN1C[C@@H]2CC[C@H]1CN(C(=O)c1cccnc1)C2`, with -15.6%.
`Cc1cc(Oc2ccccc2F)nc(C2CCCCN2)n1` (stereo not drawn): the INHIBITION is 57.5%.
As for `CN(C(=O)Nc1ccccn1)C1CCCN(c2ccccc2)C1=O` (stereo not drawn), the INHIBITION was 13.9%.
In the case of `Nc1nc2cn(C3CCCC3)c(=O)c-2c[nH]1`, the INHIBITION is listed as 69.9%.
As to `O=C(NC1CCN(CC2CC2)C1)N1CCC(OC2CCCCC2)CC1` (stereo not drawn), the INHIBITION is on record as 55%.
Then `O=C([C@H]1COC[C@H]2CN(C3CCCC3)C[C@H]21)N1CCCO1`, with -99.5%.
Consider `c1ccc(CC2CCN(Cc3ccnc(-c4cccnc4)n3)CC2)cc1`, for which the INHIBITION turned out to be -20%.
For the molecule `CCCOc1c(Cl)cc(C(=O)N2CCOC23CCN(C)CC3)cc1Cl`, the INHIBITION is -5.1%.
`Cc1nc(COC[C@@H]2CCC[C@@]23CNCCO3)cs1`: the INHIBITION is 47.5%.
Turning to `COc1cccc(Cn2cc(N3C(=O)CCC3=O)cn2)c1`, the INHIBITION is -83.8%.
With `Cc1oc(-c2ccco2)nc1CN1CCCC(Cn2cncn2)C1` (stereo not drawn), the INHIBITION is 56.4%.
Turning to `Nc1cc(-c2cccs2)nn(CC(=O)N2CCc3ccccc32)c1=O`, the INHIBITION is on record as -13.9%.
Then `O=C1CC2(CCCCN2C(=O)c2ccco2)CN1c1cccnc1` (stereo not drawn), with -138%; and `CC(C)(C)n1ncc2c1CCCC2NCc1cccc2c1OCCO2` (stereo not drawn), with 61.5%.
With `COc1cccc(CNCCc2cc(F)cc3c2OCOC3)c1OC`, the INHIBITION came out at 56.8%.
Take `Cc1ccc(S(=O)(=O)N2CCC(S(=O)(=O)c3nncn3C)CC2)cc1C`: the INHIBITION was -31.9%.
As for `CC(=O)N1CCN(C(=O)Nc2ccccc2)CC2(CC(=O)N(C)C2)C1` (stereo not drawn), the INHIBITION is 13.6%.
Turning to `O=C(C1CC1)N1C[C@H]2CCCN(S(=O)(=O)c3ccc4c(c3)CCC4)[C@H]2C1`, the INHIBITION is listed as -49.4%.
For `Cc1cc(C)n(CC(C)NCCn2nc(C)c(Cl)c2C)n1` (stereo not drawn), the INHIBITION is on record as -48.1%.
For the molecule `O=C(c1cccnc1)N1CCC2(CCN(C(=O)N3CCCC3)CC2)C1`, the INHIBITION is listed as -71.7%.
On to `CC(=O)N(Cc1ncc(C(C)C)o1)C1CCN(Cc2nccn2C)C1` (stereo not drawn), for which the INHIBITION was -176%.
Regarding `CN(C)CC1(O)CCN(S(=O)(=O)c2ccc(F)c(F)c2)C1` (stereo not drawn), the INHIBITION is on record as 20.7%.
Turning to `N#Cc1ccc(N2CCCC3(CCN(c4cncnc4)C3=O)C2)nc1` (stereo not drawn), the INHIBITION is given as -38.5%.
Turning to `Cc1[nH]c2ccccc2c1-c1ccnc(N[C@H](CO)CC(C)C)n1`, the INHIBITION was 51.9%.
For `Cc1cccc2nc(CNCc3cccc4c3OCCCO4)cn12`, the INHIBITION was 47.8%.
For the molecule `CC(C)(C)c1nc(NS(=O)(=O)c2cccc(F)c2)no1`, the INHIBITION is given as -71.4%.
Then `O=C(Nc1ccncc1)NC1CCN(c2ccccc2OC(F)F)C1` (stereo not drawn), with 64.4%; and `O=C(NCc1ccco1)c1cc(N2CC[C@@H](O)C2)ccn1`, with -217%.
Then `Cc1cnc(CCN(C)C(=O)c2ccc(O)nc2C)s1`, with -151%; and `c1cncc(N2CCCn3nnc(CN4CCCCC4)c3C2)c1`, with -88.4%; and `COc1c(F)cc(-c2cn(CCn3c(C)cc(C)nc3=O)nn2)cc1Cl`, with 59.7%.
Then `Cn1cc(NC(=O)Cn2cc(-c3ccccc3)ncc2=O)cn1`, with -15.3%; and `CCC(=O)N(C)C1CCN(Cc2ncc(C)c(OC)c2C)CC1`, with -102%.
On to `O=C(COC[C@]12COC[C@H]1CN(C1CCC1)C2)N1CCCC1`, for which the INHIBITION is given as -115%.
Then `Cn1c(CN2CCOCC2)cc(=O)c(O)c1CN1CCCCC1`, with -211%; and `CN1CCN(c2cc(Sc3cccs3)nc(N)n2)CC1CCO` (stereo not drawn), with -77.1%; and `CCOc1nnc(CN2CCN(CCOC)C(C)C2)s1` (stereo not drawn), with 1.7%.
Regarding `CCCS(=O)(=O)N1C[C@H]2CC[C@@H](C1)N(Cc1cscn1)C2=O`, the INHIBITION is recorded as -60%.
Then `CC(C)c1ncc2c(n1)CN(Cc1nnc(Cc3ccccc3)o1)CC2`, with -45.2%; and `CN(C)CC1CSCCCN1S(=O)(=O)c1ccc(C(F)(F)F)cc1` (stereo not drawn), with 60.7%; and `Cc1ccc(N2CC[C@H](OCC3CC3)[C@@H]2Cc2cccnc2)nn1`, with -79.3%.
For `CN(C)[C@@H]1C[C@@H](CO)N(C(=O)Nc2cccc(F)c2F)C1`, the INHIBITION was -46.8%.
For the molecule `Cc1ccc(C(=O)NCc2ccnc(C3CCCOC3)n2)s1` (stereo not drawn), the INHIBITION is 53.3%.
As for `COc1ccc(OCCN(C)c2cc(C)nc(N)n2)cc1`, the INHIBITION is on record as 63.7%.
Consider `CCC(CNC(=O)c1cncc(Br)c1)N1CCc2ccccc2C1` (stereo not drawn), for which the INHIBITION is 66.9%.
Take `CC(C)(O)CN1CCN(C(=O)c2ccc(Cl)c3cccnc23)CC1`: the INHIBITION is recorded as -2.98%.
For `Cc1ccc(C(CNCc2nccn2C)N2CCOCC2)s1` (stereo not drawn), the INHIBITION was -28.6%.
For the molecule `Cc1nc(C)c(C(=O)NCCn2nc3ccccn3c2=O)s1`, the INHIBITION was -42%.
On to `CCNC(=O)[C@@H]1C[C@H](N)CN1Cc1ccc(-c2cc[nH]n2)o1`, for which the INHIBITION is reported as -81.2%.
Then `Cc1ccccc1OCn1ccc(C(=O)NCCN2CCOCC2)n1`, with -44.8%.
Regarding `Cc1ccc2c(ccn2CC(=O)NC[C@@H]2CCCN3CCCC[C@H]23)c1`, the INHIBITION was 49%.
In the case of `CCN(CC)Cc1cn2c(n1)CN(C(=O)Cc1ccsc1)CC2`, the INHIBITION is recorded as -53.3%.
Then `CC1CCN(CCCNS(=O)(=O)c2cc(F)cc(F)c2)CC1`, with 63.3%; and `COc1cccc(N2CCN(CCC(=O)NC3CCCCC3)CC2)c1`, with -28.7%; and `COc1ccc(CN(C)C(=O)Cc2c(C)nn(C)c2C)cc1F`, with -154%.
On to `CNc1cccc(C2CCCN(Cc3ncc[nH]3)C2)n1` (stereo not drawn), for which the INHIBITION is reported as -20.8%.
On to `CCC(NC(=O)NCc1cccc(N(C)C)n1)c1nccs1` (stereo not drawn), for which the INHIBITION is on record as -84.7%.
Then `CN(Cc1ccco1)C[C@H]1OC[C@@H]2CCN(Cc3nccs3)C[C@@H]21`, with 11.4%.

The record behind these values is ChEMBL document CHEMBL4513216, “Probing the Open Global Health Chemical Diversity Library for Multistage-Active Starting Points for Next-Generation Antimalarials” (ACS Infect Dis, 2020).
